Reference: PubChem BioAssay
Activity calls are given as the source filed them.

Key:
[1] = small molecules captured by biotinylated probe aFSTL3 – biochemical, small-molecule microarray, fluorescence 635/667, stem cell growth factor project, primary screen (AID 1064); conditions: higher = more signal;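 also: measures binding of the biotinylated anti-FSTL3 antibody to printed compounds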
[2] = binders from COS7 lysate, DM2A8 probe, primary screen, torsin A project, cell lysate, small-molecule microarray, fluorescence 635/667 (AID 1065); conditions: higher = more signal, COS7 lysate expressing mutant human TOR1A
[3] = small molecules captured by biotinylated probe aFGF2 – biochemical, small-molecule microarray, fluorescence 635/667, stem cell growth factor project, primary screen (AID 1067); conditions: higher = more signal;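 also: measures binding of biotinylated aFGF2 protein to printed compounds on slides; z-score merges feature fluorescence and signal-to-noise across triplicate slides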
[4] = small molecules captured by biotinylated probe aFGF10 – biochemical, small-molecule microarray, fluorescence 635/667, stem cell growth factor project, primary screen (AID 1071); conditions: higher = more signal;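 also: score merges 667 nm spot intensity and signal to noise from triplicate slides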
[5] = target: Neurogenic locus notch homolog protein 2 (Homo sapiens) (UniProt Q04721); test: small molecules binding Notch2 protein – biochemical, small-molecule microarray, 635 nm fluorescence, stem cell growth factors, primary screen (AID 1073); conditions: higher = more signal
Neurogenic locus notch homolog protein 2 (Homo sapiens), sequence (Q04721 whole entry, looked up, canonical isoform): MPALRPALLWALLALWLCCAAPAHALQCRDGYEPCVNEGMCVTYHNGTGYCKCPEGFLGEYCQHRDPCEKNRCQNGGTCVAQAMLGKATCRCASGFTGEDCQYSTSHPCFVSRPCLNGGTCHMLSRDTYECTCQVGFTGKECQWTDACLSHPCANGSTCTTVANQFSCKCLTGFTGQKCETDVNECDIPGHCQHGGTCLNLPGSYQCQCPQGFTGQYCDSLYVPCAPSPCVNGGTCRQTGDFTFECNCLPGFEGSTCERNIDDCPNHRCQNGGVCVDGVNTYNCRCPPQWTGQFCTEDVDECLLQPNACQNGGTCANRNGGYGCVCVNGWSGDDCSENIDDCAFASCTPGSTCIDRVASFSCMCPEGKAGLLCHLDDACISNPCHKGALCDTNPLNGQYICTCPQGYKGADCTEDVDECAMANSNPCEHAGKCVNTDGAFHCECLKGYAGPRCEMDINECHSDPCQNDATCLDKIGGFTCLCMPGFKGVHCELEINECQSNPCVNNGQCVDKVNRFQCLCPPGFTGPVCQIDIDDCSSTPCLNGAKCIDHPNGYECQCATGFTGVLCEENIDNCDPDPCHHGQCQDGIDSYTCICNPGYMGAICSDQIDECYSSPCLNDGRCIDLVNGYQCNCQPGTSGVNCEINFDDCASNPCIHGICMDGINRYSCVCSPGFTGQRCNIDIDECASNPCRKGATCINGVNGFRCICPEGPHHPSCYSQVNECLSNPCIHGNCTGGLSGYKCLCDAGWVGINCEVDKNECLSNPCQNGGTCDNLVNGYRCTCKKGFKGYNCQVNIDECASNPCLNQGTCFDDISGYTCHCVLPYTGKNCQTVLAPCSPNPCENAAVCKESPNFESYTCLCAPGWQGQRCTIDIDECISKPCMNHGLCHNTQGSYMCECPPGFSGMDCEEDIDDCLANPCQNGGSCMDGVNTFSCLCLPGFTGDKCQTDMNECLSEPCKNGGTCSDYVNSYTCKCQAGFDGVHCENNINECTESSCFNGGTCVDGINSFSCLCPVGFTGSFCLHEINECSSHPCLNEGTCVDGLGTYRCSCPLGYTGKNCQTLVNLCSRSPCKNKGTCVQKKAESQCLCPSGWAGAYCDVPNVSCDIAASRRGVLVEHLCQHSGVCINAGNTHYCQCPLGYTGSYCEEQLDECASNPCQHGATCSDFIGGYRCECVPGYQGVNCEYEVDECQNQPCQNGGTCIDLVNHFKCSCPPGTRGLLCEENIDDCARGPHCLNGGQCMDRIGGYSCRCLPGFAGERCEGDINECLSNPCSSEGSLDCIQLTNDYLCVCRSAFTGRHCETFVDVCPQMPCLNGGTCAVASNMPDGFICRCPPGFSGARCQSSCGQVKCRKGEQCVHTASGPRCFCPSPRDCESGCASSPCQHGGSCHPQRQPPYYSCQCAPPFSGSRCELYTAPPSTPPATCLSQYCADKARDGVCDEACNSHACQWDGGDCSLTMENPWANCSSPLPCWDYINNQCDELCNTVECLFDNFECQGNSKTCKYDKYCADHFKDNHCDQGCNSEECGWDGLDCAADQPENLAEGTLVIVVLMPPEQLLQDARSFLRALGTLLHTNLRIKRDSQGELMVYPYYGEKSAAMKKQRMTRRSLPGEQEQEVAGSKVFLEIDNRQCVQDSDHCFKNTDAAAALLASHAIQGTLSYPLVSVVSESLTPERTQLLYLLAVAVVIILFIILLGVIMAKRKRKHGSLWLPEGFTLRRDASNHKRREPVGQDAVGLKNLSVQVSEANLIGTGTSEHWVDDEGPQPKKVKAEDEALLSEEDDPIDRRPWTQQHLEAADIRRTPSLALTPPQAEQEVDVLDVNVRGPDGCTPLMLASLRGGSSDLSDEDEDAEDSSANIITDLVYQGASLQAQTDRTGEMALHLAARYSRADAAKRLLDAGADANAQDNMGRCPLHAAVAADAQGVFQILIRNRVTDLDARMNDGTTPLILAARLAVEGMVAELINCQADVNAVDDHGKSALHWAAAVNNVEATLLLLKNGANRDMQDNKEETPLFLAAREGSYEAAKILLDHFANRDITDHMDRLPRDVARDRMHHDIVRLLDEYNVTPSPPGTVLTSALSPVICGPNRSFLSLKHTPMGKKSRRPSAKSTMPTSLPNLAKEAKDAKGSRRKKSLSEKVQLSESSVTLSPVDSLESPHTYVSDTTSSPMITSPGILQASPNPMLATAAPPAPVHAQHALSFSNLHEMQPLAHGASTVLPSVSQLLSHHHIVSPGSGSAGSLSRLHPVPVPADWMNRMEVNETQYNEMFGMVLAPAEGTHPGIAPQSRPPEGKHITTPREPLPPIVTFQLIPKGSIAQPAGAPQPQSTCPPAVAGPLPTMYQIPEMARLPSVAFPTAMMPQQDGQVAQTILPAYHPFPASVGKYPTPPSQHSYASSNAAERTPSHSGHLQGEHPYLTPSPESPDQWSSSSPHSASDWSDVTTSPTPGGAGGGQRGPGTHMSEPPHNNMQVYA

[6] = target: Pro-neuregulin-1, membrane-bound isoform (Homo sapiens) (UniProt Q02297); test: small molecules binding neuregulin-1 protein – biochemical, small-molecule microarray, fluorescence 635/667, psychiatric disease protein project, primary screen (AID 1075); conditions: NRG1 binding, 635 nm fluorescence, higher = more signal;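 also: score combines 667 nm spot fluorescence with signal to noise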
Pro-neuregulin-1, membrane-bound isoform (Homo sapiens), sequence (Q02297 whole entry, looked up, the tested form may be a part, canonical isoform): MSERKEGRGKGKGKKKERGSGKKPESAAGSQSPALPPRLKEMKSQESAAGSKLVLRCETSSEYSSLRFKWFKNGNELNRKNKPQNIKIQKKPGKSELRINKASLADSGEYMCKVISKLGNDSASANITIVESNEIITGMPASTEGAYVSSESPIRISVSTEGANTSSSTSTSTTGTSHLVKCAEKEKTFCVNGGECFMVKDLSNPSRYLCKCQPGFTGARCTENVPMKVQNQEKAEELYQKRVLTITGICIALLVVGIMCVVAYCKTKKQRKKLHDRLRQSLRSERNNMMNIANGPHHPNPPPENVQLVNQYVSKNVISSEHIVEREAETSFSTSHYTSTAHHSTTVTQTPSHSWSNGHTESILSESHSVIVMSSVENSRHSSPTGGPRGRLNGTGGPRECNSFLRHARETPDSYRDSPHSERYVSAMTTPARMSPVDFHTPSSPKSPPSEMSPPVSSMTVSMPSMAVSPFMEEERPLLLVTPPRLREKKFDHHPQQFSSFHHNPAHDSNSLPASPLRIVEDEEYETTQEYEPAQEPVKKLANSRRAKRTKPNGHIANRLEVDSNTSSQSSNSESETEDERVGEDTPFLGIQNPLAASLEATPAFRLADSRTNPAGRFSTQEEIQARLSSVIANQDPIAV

[7] = system: Neuregulin-1 EGF-like domain; test: small molecules binding NRG1 EGF domain – biochemical, small-molecule microarray, 635 nm fluorescence, primary screen (AID 1081); conditions: higher = more signal;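 also: binding of the protein to compounds printed on small-molecule microarray slides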
[8] = FRG1 expression reporter modulators in myotubes – cell-based, C2C12 myotubes, firefly/Renilla luciferase, luminescence, FRG1 inhibition for FSHD, primary screen (AID 1084); conditions: FRG1 promoter luciferase, higher = more signal, called active from +8 up or from −8 down
[9] = small molecules captured by biotinylated probe aFST – biochemical, small-molecule microarray, fluorescence 635/667, stem cell growth factor project, primary screen (AID 1086); conditions: higher = more signal;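 also: score merges 667 nm fluorescence with signal-to-noise of each printed compound spot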
[10] = binders of probe aHhip on microarray, primary screen, stem cell growth factor project, biochemical, small-molecule microarray, fluorescence 635/667 (AID 1087); conditions: higher = more signal;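 also: score merges spot fluorescence at 667nm with spot signal to noise ratio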

SMILES | composite z-score [1] | composite z-score [2] | composite z-score [3] | composite z-score [4] | composite z-score [5] | composite z-score [6] | composite z-score [7] | z-score [8] | composite z-score [9] | composite z-score [10]
CC(C)(C)OC(=O)CC[C@]1(C(=O)N2CCCCC2)N=C(c2ccc(OCCCO)cc2)O[C@H]1c1ccccc1CN=[N+]=[N-] | -0.193 | 1.29 | 0.347 | 1.14 | 1.65 | 1.89 | 1.38 | -2.88 (inactive) | 0.821 | -0.574
COCCCNC(=O)[C@]1(Cc2ccccc2CN=[N+]=[N-])N=C(c2ccc(OCCCO)cc2)O[C@@H]1c1ccccc1CN=[N+]=[N-] | 0.726 | 0.686 | 0.256 | 1.03 | 1.25 | 1.84 | 1.15 | -1.35 (inactive) | 1.23 | 0.537
Cc1ccc(S[C@]2(C(=O)O)CC(=O)N(C3CCCCC3)[C@@H]2c2ccc(CO)cc2)cc1 | -0.27 | 0.333 | -0.0943 | -0.315 | 0.555 | 1.36 | 0.962 | -1.02 (inactive) | 0.157 | 0.0496
COC(=O)[C@@]1(Cc2ccccc2)[C@H]2c3cc(C(=O)N4CCCC4)n(CCO)c3C[C@H]2CN1C(=O)c1ccccc1 | 1.35 | 2.52 | 0.759 | 0.77 | 1.58 | 1.62 | 1.15 | -0.292 (inactive) | 2.6 | 0.216
O=C1O[C@H](c2ccccc2)[C@H](c2ccccc2)N2[C@H]1[C@@H](C(=O)N1CCN(c3ncccn3)CC1)[C@]1(C(=O)Nc3ccc(C#CCCO)cc31)[C@H]2c1ccc(OCCO)cc1 | 0.0379 | 1.26 | 0.0229 | 1.26 | 1.53 | 0.826 | 0.995 | 0.0862 (inactive) | 1.35 | -0.0994
CCCC[C@@H](O)C1=C(COc2ccccc2)Cn2c(=O)n(-c3ccccc3)c(=O)n2[C@H]1CO | -0.353 | -0.0302 | -0.118 | 0.0467 | -0.239 | -0.21 | -0.851 | -1.83 (inactive) | -0.512 | 0.0274
COCCCNC(=O)[C@@H]1c2ccccc2C(=O)N(c2ccc(C)cn2)[C@H]1c1ccc(CO)cc1 | 1.02 | -1.72 | -0.294 | -0.286 | -1.58 | 0.825 | -0.54 | 0.183 (inactive) | -0.939 | -0.233
O=C(O)[C@]1(CCS(=O)(=O)c2ccccc2)N=C(c2ccc(OCCCO)cc2)O[C@@H]1c1ccccc1 | 1.19 | -0.106 | 0.115 | -0.0267 | 0.506 | 1.13 | 1.05 | 0.694 (inactive) | 0.914 | 0.744
COC(=O)[C@@]1(Cc2ccc(OC)cc2)[C@H]2c3cc(C(=O)N4CCCC4)n(CCc4ccc(O)c(OC)c4)c3C[C@H]2CN1C(=O)c1ccccc1 | 0.411 | -0.336 | 0.0331 | 0.252 | 1.56 | 1.2 | 0.803 | -0.454 (inactive) | 0.603 | 0.167
C=CC[C@]1(C(=O)N(C)C)N=C(c2ccc(OCCCO)cc2)O[C@H]1c1ccccc1 | 0.334 | 0.184 | 0.229 | 1.14 | 0.353 | 1.85 | 1.34 | 2.28 (inactive) | 0.463 | 0.064
CC1(C)[C@@H]2CC(C(O)C3C=CC4C(=O)N(c5ccccc5)C(=O)C4N3Nc3ccccc3F)=C[C@@H]1C2 (stereo not given in full) | -0.168 | 0.159 | -0.0092 | 1.03 | 1.54 | 1.28 | 1.14 | -3.65 (inactive) | 0.955 | -0.228
COCCOC(=O)N1C(=O)[C@@]2(c3cc(C#CCC(C(=O)OC)C(=O)OC)ccc31)[C@H](c1ccc(OCCO)cc1)N1[C@H](c3ccccc3)[C@H](c3ccccc3)OC(=O)[C@H]1[C@@H]2C(N)=O | -0.564 | -0.461 | -0.116 | 0.245 | 1.15 | 0.928 | 1.22 | -0.441 (inactive) | 0.78 | 0.35
CC(C)N1CC=CC23O[C@@H]4C=CCOC(=O)[C@@H]4[C@H]2C(=O)N(CCCCCCO)[C@@H]3C1=O (stereo not given in full) | -0.895 | -0.775 | -0.237 | 1.07 | -0.697 | -0.126 | 1.47 | 0.213 (inactive) | -0.588 | -0.949
CN1C(=O)C2C=CC(C(O)COCc3ccccc3)N(Nc3ccccc3)C2C1=O (stereo not given) | -0.121 | 0.165 | 0.308 | 0.389 | 1.33 | 0.374 | 1 | 0.146 (inactive) | 0.486 | -0.166
O=C1c2ccccc2C(=O)C2CC([C@H]3Oc4ccccc4S(=O)(=O)N4CCC[C@@H]34)=CCC12 (stereo not given in full) | -0.253 | -0.0672 | -0.176 | -0.159 | 0.193 | 0.583 | 0.449 | -1.71 (inactive) | -0.0883 | 0.21
CC(C)c1ccc(NN2C(C(O)c3cccs3)C=CC3C(=O)N(c4ccccc4)C(=O)C32)cc1 (stereo not given) | 0.222 | -0.14 | 0.117 | 0.353 | 1.66 | 1.54 | 1.19 | -1.87 (inactive) | 0.979 | 0.122
